# TDP1 block: TDP1 (human) enzyme inhibition | Q9NUW8 | recombinant TDP1, AlphaScreen DNA substrate cleavage | actives 0.28% (n = 350,000) | Potency, µM (titrated, usually from 130 µM), for the others: top-dose activity change, negative = inhibition, actives largely listed as inhibitors | AID 485290; note: % is set by controls: 0 for no effect and ±100 for the full control effect; nearly all actives have a fitted effect of over 40% in size
#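 Compounds were preincubated with Tdp1 (1 nM final) for 15 min at room temperature before substrate (15 nM final) started a 5 min reaction; beads (10 ug/ml final) were then added for 10 min before AlphaScreen detection.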
# FEN1 inh-1: human FEN1 inhibition | Recombinant FEN1 flap cleavage, fluorescence, 15 min | Potency, µM (doses to about 114 µM), for the others: at the highest dose activity change, negative = inhibition, hits mostly inhibitors | AID 588795 | actives 0.35% (n = 390,000); note: % is set by controls: 0 for no effect and ±100 for the full control effect; nearly all actives have a fitted effect of over 65% in size
#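 Reaction started by adding substrate (50 nM final) to 10 nM enzyme after 15 min room-temperature compound preincubation. Reads at 0 and 15 min, with data normalized and fitted to a four-parameter Hill equation.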
# POLI inh: DNA polymerase iota (human) inhibition; Pol iota fluorescent replication assay, 10 min; actives 1% (n = 390,000); Q9UNA4; Potency, µM (top dose mostly 115 µM), inactives show at the highest dose activity, negative = inhibition, usual class: inhibitors; AID 588590
#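 Fluorescent replication assay read twice, at 0 min and 10 min after adding 50 nM (final) substrate. Enzyme (10 nM) and compounds were first incubated 15 min at room temperature; enzyme-free buffer wells were negative controls.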
# POLB inh: DNA polymerase beta (human) inhibition | P06746 | Pol beta primer extension/strand displacement, fluorescence kinetic | Potency, µM (series often up to 114 µM), for the others: at the highest dose activity change, negative = inhibition, hits mostly inhibitors | actives 1.3% (n = 340,000); note: % is set by controls: 0 for no effect and ±100 for the full control effect
#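 Preincubation: enzyme (10 nM) with compound, 15 min, RT. Reaction: substrate added to 50 nM final. Reads: 0 and 10 min. Analysis: normalized, Hill fit.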
# POLK inh: inhibitors of human DNA polymerase kappa; Q9UBT6; purified Pol kappa, fluorescent DNA synthesis assay, 10 min; Potency, µM (highest dose often 107 µM), for the others: at the top dose activity, negative = inhibition, hits mostly inhibitors; actives 0.53% (n = 400,000); AID 588579; note: % is set by controls: 0 for no effect and ±100 for the full control effect
#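 10 nM Pol kappa was preincubated with compounds for 15 min at room temperature. Reaction started with 50 nM (final) substrate. Fluorescence read kinetically at 0 and 10 min.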
# Pol eta inh: blocks human DNA polymerase eta activity; recombinant Pol eta, fluorescent DNA replication assay; Potency, µM (series often up to 114 µM), for inactives: at the top dose activity change, negative = inhibition, most hits filed as inhibitors; actives 1.2% (n = 390,000); AID 588591; note: % is set by controls: 0 for no effect and ±100 for the full control effect
# Target sequence (Q9Y253 whole entry, looked up): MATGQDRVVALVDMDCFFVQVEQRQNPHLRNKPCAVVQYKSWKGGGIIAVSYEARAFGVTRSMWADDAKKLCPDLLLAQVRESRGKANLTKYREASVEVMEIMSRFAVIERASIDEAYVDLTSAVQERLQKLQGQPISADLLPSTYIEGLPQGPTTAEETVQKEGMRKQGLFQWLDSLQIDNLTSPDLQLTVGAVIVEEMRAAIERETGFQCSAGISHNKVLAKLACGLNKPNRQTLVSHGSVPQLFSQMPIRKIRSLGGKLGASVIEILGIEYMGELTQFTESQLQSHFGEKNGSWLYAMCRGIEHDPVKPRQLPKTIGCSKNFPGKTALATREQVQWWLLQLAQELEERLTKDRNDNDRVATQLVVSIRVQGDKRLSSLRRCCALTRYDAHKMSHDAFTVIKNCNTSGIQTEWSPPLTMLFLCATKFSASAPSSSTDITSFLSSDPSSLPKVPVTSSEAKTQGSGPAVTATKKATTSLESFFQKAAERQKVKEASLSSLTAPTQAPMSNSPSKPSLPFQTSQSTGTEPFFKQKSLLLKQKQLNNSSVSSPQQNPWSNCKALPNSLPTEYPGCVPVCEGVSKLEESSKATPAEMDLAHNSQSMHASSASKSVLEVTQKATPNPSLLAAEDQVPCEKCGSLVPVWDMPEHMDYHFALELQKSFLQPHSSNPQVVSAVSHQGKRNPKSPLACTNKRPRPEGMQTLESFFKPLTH
#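 Pol eta at 10 nM preincubated with compounds 15 min at room temperature; reaction started with fluorescent substrate (50 nM final) and read kinetically at 0 and 10 min.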
# FEN1 inh-2: FEN1 inhibition, cherry-pick retest | shares compounds with FEN1 inh-1 | FEN1 flap cleavage, TAMRA/BHQ2 fluorogenic DNA substrate | Potency, µM, hits mostly inhibitors | actives 79% (n = 880) | AID 720498; note: nearly all actives have a fitted effect of over 60% in size
# * marks the source's active call; other numbers are inactive results; ? = inconclusive; / = not tested or not shown; [ ] = dose if it differs, or a comment. Hits are enriched below; roughly 2.4% of the tested compounds scored in any of these assays. Calls come from the whole dose curve; as a rule, active = well fitted curve in the direction sought with a large enough effect; inconclusive = small, poorly fitted or top-dose-only effect, or another doubt; inactive = no such curve, though single readings can be large; an effect the other way counts as inactive or inconclusive. Potency is the fitted concentration of half-maximal effect.
SMILES,TDP1 block,FEN1 inh-1,POLI inh,POLB inh,POLK inh,Pol eta inh,FEN1 inh-2
O=C(Nc1ccncc1)c1ccc(S(=O)(=O)Nc2ccccc2)cc1,-1%,-6%,36%,74%,3%,-15%,/
COc1cccc2c1C(=N)c1c(O)c3c(c(O)c1C2=O)CC(O)(C(C)=O)CC3OC1CC(N)C(O)C(C)O1 (stereo not given),/,11µM*,?,/,?,?,24*
COc1ccc(CNC(=O)[C@H](C)[C@H]2C[C@]2(C)[C@H](NC(=O)OCc2ccccc2)c2ccccc2)cc1OC,7%,/,/,/,/,/,/
Cc1[nH]n(-c2ccccc2)c(=O)c1C=Nc1cnc2ccccc2c1,6%,17%,?,?,-2%,?,/
CC(=O)Nc1ccc(NC(=O)COC(=O)c2ccc([N+](=O)[O-])o2)cc1,-1%,20µM*,?,/,-28%,?,15*
Cc1c(C)c2cccnc2c2ncccc12,-1%,16µM*,-27%,/,-23%,-4%,43*
S=C(NCc1ccccc1)NCc1ccco1,5%[56.1 µM],8%,-24%,27%,-15%,9%,/
NCCCCNc1ncnc2ccc(-c3ccc4c(c3)OCO4)cc12,/,/,/,/,/,/,30*
O=C(O)c1ccc(N2C(=O)CSC2=S)cc1,/,-3%,?,/,79µM*,0%,?
COc1ccc(-c2nc3c(C(=O)NCCN(C)C)cccc3c3ccccc23)cc1,/,32µM*,?,/,0%,6%,34*
NC(N)=Nc1nc(-c2ccccc2)c2ccccc2n1,0%,?,25%,-23%,7%,-11%,?
Clc1ccc(Nc2nc(Nc3ccc(Cl)cc3)nc(N3CCOCC3)n2)cc1,/,1%,9%,/,-15%,/,/
Cn1nnnc1Sc1ncnc2scc(-c3ccc(Br)cc3)c12,4%,-2%,?,/,-14%,-3%,/
CCc1nnc(N/N=C/c2c(Cl)cccc2Cl)n1N,4%,7%,13µM*,15%,-6%,-2%,?
Cc1ccc(-n2nc3cc(C)c(N)cc3n2)cc1,-1%,-13%,1%,46%,-9%,-7%,/
CCN(CC)CCNC(=O)c1cc2c(-c3ccc(Cl)cc3)nn(C)c2s1,0%,28µM*,?,16µM*,-17%,10%,38*
O=C(Cc1ccc(Oc2ccccc2)cc1)NO,/,-16%,38%,/,-18%,/,/
Cc1ccc(C(=O)O/N=C(\N)c2cccc([N+](=O)[O-])c2)cc1,3%,1%,10%[58.9 µM],10%,-5%,-18%,/
CCCCCOC(=O)C1C(c2ccccc2)C(C(=O)O)C1c1ccccc1 (stereo not given),6%,5%,7%,4%,-1%,-5%,/
CC1CCCCC1NC(=O)COC(=O)c1ccc([N+](=O)[O-])o1 (stereo not given),-5%,-26%,32µM*,/,-19%,89µM*,9.5*
Cc1nn2c(=O)cc(COC(=O)c3ccc(NC(=O)c4cccs4)cc3)nc2s1,-4%,-5%,0%,29%,-4%[60.1 µM],-10%,/
CCc1ccc2oc(C(=O)NCc3ccccc3)cc(=O)c2c1,-4%,-3%,-9%,?,5%,-13%,/
O=C(CNC(=O)c1cccc(S(=O)(=O)N2CCc3ccccc32)c1)Nc1ccccc1Br,/,2%,0%,/,-3%,-11%,/
Cc1ccccc1-c1nc(CS(=O)(=O)CC(=O)NCC(C)c2ccccc2)c(C)o1 (stereo not given),8%,-20%,-3%,-3%,-25%,-10%,/
COC(=O)C(=O)/C=C(\O)c1c(C)cc(C)cc1C,/,?,34%,-1%,0%,-20%,38*
SMILES,TDP1 block,FEN1 inh-1,POLI inh,POLB inh,POLK inh,Pol eta inh,FEN1 inh-2
Cc1ccc(NC(=O)Cn2cc(S(=O)(=O)NC(C)C)c(S(=O)(=O)NC(C)C)c2)cc1Cl,1%,0%,3%,0%,-11%,-16%,/
COc1cc(-c2ccc3ncnc(NCc4ccc(C)o4)c3c2)cc(OC)c1OC,/,/,/,/,/,/,?
COc1ccc(-c2nc3ccc(Cl)cc3c(=O)n2Cc2ccccc2)cc1COc1ccc(NC(C)=O)cc1,0%,/,/,/,/,/,/
COc1cc2sc3cc(NCCCN4CCOCC4)ccc3c(=O)c2cc1OC,1%,?,?,/,-28%,?,/
CN(C)c1ccc(/C=C2/C[N+](C)(C)C/C(=C/c3ccc(N(C)C)cc3)C2=O)cc1,/,?,-19%,/,-25%,?,?
CCOC(=O)c1c(O)c(O)c(C(=O)OCC)n1-c1ccccc1,0%,18µM*,-17%[58.9 µM],10%,-13%,-1%,9.5*
COCCn1c(C)cc(C(=O)COC(=O)c2ccc([N+](=O)[O-])o2)c1C,-5%,?,?,?,-26%,79µM*,15*
O=C(c1ccc2c3c(cccc13)C(=O)N(O)C2=O)N1CCCCC1,2%,11µM*,-4%,2%,1%,-5%,3*
CCC(c1nnnn1C1CCCC1)N1CCN(c2ccccc2F)CC1 (stereo not given),0%,6%,6%,-27%,3%,-9%,/
COc1ccccc1NC(=O)COC(=O)c1ccc([N+](=O)[O-])s1,5%,-10%,79µM*,7.1µM*,-33%,?,7.6*
O=C(COC(=O)c1ccc([N+](=O)[O-])o1)NCCCc1ccccc1,0%,?,?,/,-24%,89µM*,19*
O=C(Nc1ncccc1O)c1c(O)c2ccccc2[nH]c1=O,1%,?,-15%,?,-13%,?,?
CN(C)c1ccc(/C=C/c2c(Br)cnc3ccccc23)cc1,/,-21%,-10%,/,-4%,/,/
CS(=O)(=O)Oc1ccc(Br)c2cccnc12,5%,21%,29%,30%,-1%,-13%,/
Nn1cnnc1N/N=C\c1ccc(-c2ccccc2[N+](=O)[O-])o1,7%,-10%,2.8µM*,-19%,-8%,-7%,?
COc1ccc(CNc2oc(/C=C/c3cc(OC)c(OC)c(OC)c3)nc2C#N)cc1,-5%,-13%,-3%,4%,-2%,-8%,/
COc1cc([N+](=O)[O-])ccc1NC(=O)Nc1cnccn1,-2%,-19%,-4%,25%,10%,79µM*,?
O=C(Cn1c(=O)n(Cc2ccco2)c(=O)c2c3c(sc21)CCCC3)Nc1ccccc1,2%,7%,?,2%,-8%,-14%,/
Cc1ccc(NC(=O)COC(=O)c2ccc([N+](=O)[O-])o2)cc1S(=O)(=O)N1CCCCC1,5%,?,100%,?,3%,-13%,27*
COc1cc(NC(=O)c2cc3c(C)nc4ccccc4c3o2)cc(OC)c1OC,7%,?,-14%,?,-33%,?,?
CCOc1ccc(N=Cc2c(C)[nH]n(-c3nc4ccccc4[nH]3)c2=O)cc1,50µM*,?,5%,22µM*,?,16µM*,?
